The values below come from the supplement of paper PMC12632987.

B1: usp_38_diff_out_15_91_161 (protein)
chain: LESKLQAAEGTADYAKEMKAEAEKLGLEEQAKKLQEVADAAKKLAELYKKLIKLEKEGAPKEEIEKVRKEAKKLEEELNKLISEAVPYMAEILLKKQEKE
B2: usp_38_diff_out_16_109_167 (protein)
chain: SADEEAAKLLAEATIKELKALAKEAEERLKKLKAKGASEEVLAAEKKLADTAKKAAEEIEKALKKGENILETTNKKWDEVGAAAAEAAELRRAEARARSA
B3: usp_38_diff_out_16_109_170 (protein)
chain: SQDEEADRLLAEATIENLKALAEEAKERLKKLEAKGASAEVLKAYKDLAETAKKAAEEIKEALKKGENIRETTDKKWDEVGKAAAAASEARRAEARARSA
B4: usp_38_diff_out_15_91_164 (protein)
chain: MSSKTIATKGTRDYLKDAAAEAKELGLEETAKALEEAAALADQLLDLLEQLEKAEKEGADQAEIDKLRKEAKELDAKLNEKISELVPGLAELEQKRIERE
B5: usp_38_diff_out_16_109_169 (protein)
chain: SADEEADRLLAEAAIANFRALAEEARARLARLKARGASPAVLAAHQALADTAEAAAAEIEAALAAGENLRETTDRQWDAVGAAAAAASAALRAEARARSA
B6: usp_38_diff_out_15_91_162 (protein)
chain: LESKLQAARGTADYAREMQERAEELGLEEEAALLQKVRDAAEELAKLYEELIALQKAGADQAEIDKVRKEAKKLLEELNKLISEAVPAAARILLKEQERE
B7: usp_38_diff_out_15_91_160 (protein)
chain: LESKLQAAKGTADWAKEMREEAEELGLEEEAALLEEVRKLAEELAKLLEELIKLEKEGAPQEEIDKLRKEAKEKEKELNEAISKAVPAAARILLARQEKE
B8: usp_38_diff_out_15_91_159 (protein)
chain: LESKLEAARGVAAWAEEMAARARELGLEEEAALFEEVAAAARELAELLEKIIKLKKEGADPKEIEAARKEAKAAEARLNELLSRAVPAAARVLLAEQERE
B9: usp_38_diff_out_15_91_163 (protein)
chain: MSSRTIATEGTLKRLKEDAELARELGLEETAKKAEEAAKLAEELLKLLKEREKAIKAGAPKEEIEKLRKEAKKKEKELNEKLSELVPDWAELELKRIEKE
B10: usp_38_diff_out_15_85_155 (protein)
chain: EAEELKREIEREIEEARRLLEEARALLADPAAPLAAIREVLDRAAEALGRAEALARELRRRFPEYREFVKKALEELDRLTDELERLAREAFEREADALAA
B11: usp_38_diff_out_16_109_165 (protein)
chain: SQDEEADRLLAEAAIANLKALAKEAKEELKKLKARGASPEVLAAYQKLADTAEAAAKAIEAALKAGKNLRETTDKQLDAVGAAAAAASALRRAEARERSA
B12: usp_38_diff_out_15_85_157 (protein)
chain: AAEALKAEIQAKIAEAKALLAEAKALLADPAAPLAEIEAVLDAAARALGQAQALARQLRREFPEQAAFVKAANAELDALTDELTALARAAFERRAEADLA
B13: usp_38_diff_out_16_109_168 (protein)
chain: SADEEADRLLAEAAIANFRALAADAEAELKRLEARGASPAVLKAYADLAAKAKEAAATIEAALAKGENLRETTDAQWDAVGAAAARASELRRAEARERSA
B14: usp_38_diff_out_15_85_156 (protein)
chain: EAEKLKEEIERKIKEAEKLLKEAKKLLADPKAPLEEIRKVLDKAAEALGEAEKLARELRRKFPEEREYVKEVLKRLDKLVDELEKLAREAFEREADALLA
B15: usp_38_diff_out_16_109_166 (protein)
chain: SADEEADRLLAEAAIENFEKLAEEAKEELKKLKAKGASEEVLKAYEDLAKTAREAAEKIREALERGENLRETTREQWDKVGAKAAEASELRRAEARERSA
B16: usp_38_diff_out_15_85_154 (protein)
chain: EAEELKREIEEEIRRAEELLAEAEALLADPAAPLEEIEAVLDEAARALGRAEALARELRRRFPEYREYVKEVLERLDELTDRLLALETEAFERRAEEDLA

This assay addresses T1, USP38, Q8NB14.
T1 chain: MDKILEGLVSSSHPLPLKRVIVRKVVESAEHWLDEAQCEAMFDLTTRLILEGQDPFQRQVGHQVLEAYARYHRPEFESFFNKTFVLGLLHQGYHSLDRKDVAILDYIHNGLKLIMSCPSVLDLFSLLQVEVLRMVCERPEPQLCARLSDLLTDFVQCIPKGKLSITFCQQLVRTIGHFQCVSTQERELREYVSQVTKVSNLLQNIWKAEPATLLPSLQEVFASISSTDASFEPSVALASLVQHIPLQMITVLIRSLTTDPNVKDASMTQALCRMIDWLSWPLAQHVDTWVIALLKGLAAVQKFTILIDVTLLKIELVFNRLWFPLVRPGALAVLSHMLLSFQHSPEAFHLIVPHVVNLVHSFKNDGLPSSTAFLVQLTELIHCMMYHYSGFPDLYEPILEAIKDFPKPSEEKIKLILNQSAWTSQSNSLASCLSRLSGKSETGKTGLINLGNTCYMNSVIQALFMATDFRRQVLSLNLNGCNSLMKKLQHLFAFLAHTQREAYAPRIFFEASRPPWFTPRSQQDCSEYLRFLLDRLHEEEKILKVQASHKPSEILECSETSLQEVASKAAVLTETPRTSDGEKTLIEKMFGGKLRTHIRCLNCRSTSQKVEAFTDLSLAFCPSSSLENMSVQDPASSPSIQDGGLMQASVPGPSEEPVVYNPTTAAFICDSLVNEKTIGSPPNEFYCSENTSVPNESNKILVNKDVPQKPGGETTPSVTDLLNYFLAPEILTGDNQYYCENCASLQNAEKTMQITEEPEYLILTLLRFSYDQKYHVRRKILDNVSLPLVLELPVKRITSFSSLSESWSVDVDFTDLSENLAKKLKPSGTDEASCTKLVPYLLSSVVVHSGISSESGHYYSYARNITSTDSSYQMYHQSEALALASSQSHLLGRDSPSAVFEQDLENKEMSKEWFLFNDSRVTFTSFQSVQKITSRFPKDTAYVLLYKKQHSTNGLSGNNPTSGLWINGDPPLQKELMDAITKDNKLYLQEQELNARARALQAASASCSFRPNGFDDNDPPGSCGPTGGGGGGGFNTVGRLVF
Put plainly: median log2 fold change of GCK-ALFA target abundance (FLAG IP / Myc IP barcode read proportion) (log2 ratio); each designed protein is fused to an ALFA-tag nanobody in HEK293 cells to bring the named protein to FLAG-tagged glucokinase (GCK); Myc marks an untargeted standard; higher = target protein stabilised (more abundant). To be noted: target protein: 3xFLAG-MCP-GCK-ALFA reporter; HEK293 landing pad (RPLP). In outline:
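HEK293 landing-pad cells received a recombined binder library fused to the ALFA nanobody and were induced with 2 μg mL^−1 doxycycline, then transfected with a plasmid encoding a FLAG-tagged target and a Myc-tagged standard. Lysates were collected after 48 h for anti-FLAG and anti-Myc immunoprecipitation, and the circular RNA barcodes were reverse transcribed, amplified and sequenced. Target abundance for each binder is the median log2 ratio of FLAG to Myc barcode read proportions. Barcodes had to reach a proportion of at least 10^−7 in both replicates, each binder needed at least 3 barcodes per replicate, a pseudocount of 10^−6 was applied, and the two replicates were pooled.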
Turning to B1, the “median log2 fold change” value was -0.0204.
With B2, the “median log2 fold change” value turned out to be 0.102.
The result for B3 reads 0.177; that for B4, 0.19; that for B5, -0.16.
On to B6, for which the “median log2 fold change” value was -0.243.
The result for B7 reads 0.0652; that for B8, -0.149.
The result for B9 reads 0.082; that for B10, 0.127.
As to B11, the “median log2 fold change” value amounted to 0.0224.
B12: the “median log2 fold change” value came to 0.104.
For the molecule B13, the “median log2 fold change” value was 0.16.
For the molecule B14, the “median log2 fold change” value was -0.0522.
For B15 the value was 0.186; for B16, -0.0616.
